# Source: article PMC7862700, “An all-to-all approach to the identification of sequence-specific readers for epigenetic DNA modifications on cytosine”
# Tests used:
# Experiment in all cases: DAPPL (digital affinity profiling via proximity ligation, sequencing); 10 mM Tris-HCl pH 7.5, 50 mM NaCl, 1 mM DTT, 4% glycerol, room temperature, 30 min; GST-TFs on glutathione beads, 16-mer random dsDNA library, 0.1% formaldehyde crosslink after washing; high values mean tight binding
# FEV = target: T1, FEV (Homo sapiens, UniProt Q99581 1-238); settings: protein: recombinant; tags: N-terminal GST; dsDNA, one strand shown
# T1 sequence: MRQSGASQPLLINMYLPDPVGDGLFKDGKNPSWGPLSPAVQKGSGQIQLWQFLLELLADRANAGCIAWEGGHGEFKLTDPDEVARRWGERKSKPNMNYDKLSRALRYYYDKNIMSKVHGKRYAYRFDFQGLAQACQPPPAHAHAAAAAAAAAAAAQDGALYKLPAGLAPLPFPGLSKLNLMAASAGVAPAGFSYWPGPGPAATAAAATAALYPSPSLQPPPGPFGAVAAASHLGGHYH
# Outline: (§1)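 Each value of binding signal is a hexamer's read frequency for a factor divided by the same hexamer's frequency in the tag-only sample. Barcoded, bead-captured GST fusions of human transcription factors made in yeast were pooled with that sample and incubated with 200 nmole of a random double-stranded 16-mer DNA library in Tris/NaCl/DTT/glycerol buffer at room temperature for 30 min. Washing, 0.1% formaldehyde crosslinking, proximity ligation, PCR and Illumina NextSeq500 sequencing followed.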
# ETV5 = ETV5 (Homo sapiens, UniProt P41161 1-510); settings: protein: recombinant; tags: N-terminal GST; dsDNA, one strand shown
# ETV5, sequence (P41161 whole entry): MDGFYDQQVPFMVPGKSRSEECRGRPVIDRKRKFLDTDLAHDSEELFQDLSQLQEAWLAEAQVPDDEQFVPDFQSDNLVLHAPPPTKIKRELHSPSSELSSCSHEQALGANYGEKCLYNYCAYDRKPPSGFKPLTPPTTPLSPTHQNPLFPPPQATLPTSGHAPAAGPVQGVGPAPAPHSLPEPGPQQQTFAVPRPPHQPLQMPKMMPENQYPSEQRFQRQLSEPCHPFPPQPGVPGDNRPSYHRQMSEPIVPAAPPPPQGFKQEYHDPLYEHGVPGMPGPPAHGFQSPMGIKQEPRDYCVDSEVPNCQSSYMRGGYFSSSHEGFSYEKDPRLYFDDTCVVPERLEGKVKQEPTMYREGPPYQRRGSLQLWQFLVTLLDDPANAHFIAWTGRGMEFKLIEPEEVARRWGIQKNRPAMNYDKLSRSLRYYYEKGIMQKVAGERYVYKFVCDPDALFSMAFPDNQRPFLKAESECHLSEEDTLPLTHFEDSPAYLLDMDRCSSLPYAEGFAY
# Outline: as §1
# HSF1 = HSF1 (Homo sapiens, UniProt Q00613 1-529); settings: protein: recombinant; tags: N-terminal GST; chain copies: 3; dsDNA, one strand shown
# HSF1, sequence (Q00613 whole entry): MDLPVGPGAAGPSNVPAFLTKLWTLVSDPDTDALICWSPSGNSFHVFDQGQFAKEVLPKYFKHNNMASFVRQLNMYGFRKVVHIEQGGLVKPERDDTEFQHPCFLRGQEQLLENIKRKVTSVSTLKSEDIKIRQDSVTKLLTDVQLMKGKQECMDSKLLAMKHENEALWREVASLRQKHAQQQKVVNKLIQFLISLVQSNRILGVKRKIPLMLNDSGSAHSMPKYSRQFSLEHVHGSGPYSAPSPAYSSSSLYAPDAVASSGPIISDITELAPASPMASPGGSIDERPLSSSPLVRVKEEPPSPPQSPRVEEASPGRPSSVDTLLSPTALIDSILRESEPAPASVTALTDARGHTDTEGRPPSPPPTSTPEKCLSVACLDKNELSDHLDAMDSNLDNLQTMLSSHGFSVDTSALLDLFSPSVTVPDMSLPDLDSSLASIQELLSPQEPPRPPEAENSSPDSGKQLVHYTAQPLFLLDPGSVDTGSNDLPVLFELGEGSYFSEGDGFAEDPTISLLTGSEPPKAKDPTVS
# Outline: as §1
# SPIC = target: T2, SPIC (Homo sapiens, UniProt Q8N5J4 1-248); settings: protein: recombinant; tags: N-terminal GST; dsDNA, one strand shown
# T2 sequence: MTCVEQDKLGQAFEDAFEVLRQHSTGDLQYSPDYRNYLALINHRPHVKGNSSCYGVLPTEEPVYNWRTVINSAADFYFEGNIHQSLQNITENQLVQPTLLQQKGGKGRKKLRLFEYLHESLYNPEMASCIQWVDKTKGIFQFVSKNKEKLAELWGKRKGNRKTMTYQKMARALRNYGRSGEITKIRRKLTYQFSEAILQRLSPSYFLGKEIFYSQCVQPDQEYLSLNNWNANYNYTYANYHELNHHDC
# Outline: as §1
# ELF4 = ELF4 (Homo sapiens, UniProt Q99607 1-663); settings: protein: recombinant; tags: N-terminal GST; dsDNA, one strand shown
# ELF4, sequence (Q99607 whole entry): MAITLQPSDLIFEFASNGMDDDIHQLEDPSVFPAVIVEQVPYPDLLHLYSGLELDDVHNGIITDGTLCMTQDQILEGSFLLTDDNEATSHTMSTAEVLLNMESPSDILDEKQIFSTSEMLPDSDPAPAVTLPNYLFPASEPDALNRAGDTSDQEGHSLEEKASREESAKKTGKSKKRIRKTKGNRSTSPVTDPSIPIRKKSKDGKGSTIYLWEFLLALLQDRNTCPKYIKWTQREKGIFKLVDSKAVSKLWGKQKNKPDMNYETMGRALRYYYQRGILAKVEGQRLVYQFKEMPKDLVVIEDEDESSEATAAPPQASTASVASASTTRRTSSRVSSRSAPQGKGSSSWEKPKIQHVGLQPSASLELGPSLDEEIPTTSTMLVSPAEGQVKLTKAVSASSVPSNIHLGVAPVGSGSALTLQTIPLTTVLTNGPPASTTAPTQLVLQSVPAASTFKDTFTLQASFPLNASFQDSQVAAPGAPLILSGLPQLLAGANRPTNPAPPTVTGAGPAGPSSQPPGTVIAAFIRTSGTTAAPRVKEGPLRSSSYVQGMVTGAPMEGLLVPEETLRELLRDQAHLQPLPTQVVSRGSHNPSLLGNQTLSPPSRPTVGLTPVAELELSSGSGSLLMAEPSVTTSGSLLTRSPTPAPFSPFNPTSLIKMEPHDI
# Outline: as §1
# ELK4 = target: T3, ELK4 (Homo sapiens, UniProt P28324-2 1-405); settings: protein: recombinant; tags: N-terminal GST; dsDNA, one strand shown
# T3 sequence: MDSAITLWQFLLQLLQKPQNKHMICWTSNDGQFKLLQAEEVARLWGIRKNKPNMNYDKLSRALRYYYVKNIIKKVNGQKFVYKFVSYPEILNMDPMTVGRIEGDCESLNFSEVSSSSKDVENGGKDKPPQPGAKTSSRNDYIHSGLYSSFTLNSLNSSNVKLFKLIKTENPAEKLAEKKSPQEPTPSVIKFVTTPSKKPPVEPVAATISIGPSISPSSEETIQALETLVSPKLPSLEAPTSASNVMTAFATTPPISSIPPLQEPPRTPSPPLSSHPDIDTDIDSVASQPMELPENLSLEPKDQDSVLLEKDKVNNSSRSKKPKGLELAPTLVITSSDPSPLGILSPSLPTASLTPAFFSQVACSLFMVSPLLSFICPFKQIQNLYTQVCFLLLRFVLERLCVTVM
# Outline: as §1
# ETV2 = target: T4, ETV2 (Homo sapiens, UniProt O00321 1-342); settings: protein: recombinant; tags: N-terminal GST; dsDNA, one strand shown
# T4 sequence: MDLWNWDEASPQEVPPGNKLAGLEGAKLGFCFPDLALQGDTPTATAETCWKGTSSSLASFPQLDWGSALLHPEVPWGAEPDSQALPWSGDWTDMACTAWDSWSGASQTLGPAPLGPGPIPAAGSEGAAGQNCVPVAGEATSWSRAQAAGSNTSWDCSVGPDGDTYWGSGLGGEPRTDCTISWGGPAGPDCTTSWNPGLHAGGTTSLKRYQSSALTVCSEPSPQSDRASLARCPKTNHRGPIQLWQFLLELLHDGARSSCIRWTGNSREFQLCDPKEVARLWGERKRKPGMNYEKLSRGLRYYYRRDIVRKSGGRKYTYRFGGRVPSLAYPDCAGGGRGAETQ
# Outline: as §1
# ELF3 = target: T5, ELF3 (Homo sapiens, UniProt P78545 1-371); settings: protein: recombinant; tags: N-terminal GST; dsDNA, one strand shown
# T5 sequence: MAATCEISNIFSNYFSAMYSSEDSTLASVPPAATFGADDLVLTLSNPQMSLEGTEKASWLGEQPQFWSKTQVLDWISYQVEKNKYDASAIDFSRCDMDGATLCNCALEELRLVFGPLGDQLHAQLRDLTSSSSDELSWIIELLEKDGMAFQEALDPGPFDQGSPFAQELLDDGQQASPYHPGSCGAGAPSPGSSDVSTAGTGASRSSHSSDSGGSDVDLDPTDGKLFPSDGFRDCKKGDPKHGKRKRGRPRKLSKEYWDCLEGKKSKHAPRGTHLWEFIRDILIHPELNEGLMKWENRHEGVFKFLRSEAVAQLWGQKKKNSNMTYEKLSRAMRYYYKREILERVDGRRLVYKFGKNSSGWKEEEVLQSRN
# Outline: as §1
# CRX = CRX (Homo sapiens, UniProt O43186 1-299); settings: protein: recombinant; tags: N-terminal GST; dsDNA, one strand shown
# CRX, sequence (O43186 whole entry): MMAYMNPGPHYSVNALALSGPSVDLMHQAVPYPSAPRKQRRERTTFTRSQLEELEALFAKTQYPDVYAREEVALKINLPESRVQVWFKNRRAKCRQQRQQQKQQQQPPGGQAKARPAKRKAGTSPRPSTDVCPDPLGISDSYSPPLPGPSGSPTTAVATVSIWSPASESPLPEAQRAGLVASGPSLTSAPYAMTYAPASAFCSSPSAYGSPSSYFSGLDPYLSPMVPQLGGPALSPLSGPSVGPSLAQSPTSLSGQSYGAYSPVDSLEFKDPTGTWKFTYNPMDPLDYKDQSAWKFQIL
# Outline: as §1
# ETV1 = ETV1 (Homo sapiens, UniProt P50549 1-477); settings: protein: recombinant; tags: N-terminal GST; dsDNA, one strand shown
# ETV1, sequence (P50549 whole entry): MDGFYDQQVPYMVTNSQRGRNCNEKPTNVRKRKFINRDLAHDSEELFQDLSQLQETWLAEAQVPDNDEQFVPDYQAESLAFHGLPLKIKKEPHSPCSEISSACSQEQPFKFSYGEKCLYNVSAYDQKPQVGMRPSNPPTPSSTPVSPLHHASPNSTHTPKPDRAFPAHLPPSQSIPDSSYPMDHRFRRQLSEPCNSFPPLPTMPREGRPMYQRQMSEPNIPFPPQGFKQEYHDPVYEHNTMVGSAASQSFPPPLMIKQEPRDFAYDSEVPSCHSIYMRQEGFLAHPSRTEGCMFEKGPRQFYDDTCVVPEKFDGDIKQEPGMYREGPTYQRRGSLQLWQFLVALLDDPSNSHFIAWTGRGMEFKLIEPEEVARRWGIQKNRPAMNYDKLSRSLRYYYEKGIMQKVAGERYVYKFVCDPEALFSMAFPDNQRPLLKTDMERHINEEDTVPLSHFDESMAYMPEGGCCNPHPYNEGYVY
# Outline: as §1
# ERF = target: T6, ERF (Homo sapiens, UniProt P50548 1-548); settings: protein: recombinant; tags: N-terminal GST; dsDNA, one strand shown
# T6 sequence: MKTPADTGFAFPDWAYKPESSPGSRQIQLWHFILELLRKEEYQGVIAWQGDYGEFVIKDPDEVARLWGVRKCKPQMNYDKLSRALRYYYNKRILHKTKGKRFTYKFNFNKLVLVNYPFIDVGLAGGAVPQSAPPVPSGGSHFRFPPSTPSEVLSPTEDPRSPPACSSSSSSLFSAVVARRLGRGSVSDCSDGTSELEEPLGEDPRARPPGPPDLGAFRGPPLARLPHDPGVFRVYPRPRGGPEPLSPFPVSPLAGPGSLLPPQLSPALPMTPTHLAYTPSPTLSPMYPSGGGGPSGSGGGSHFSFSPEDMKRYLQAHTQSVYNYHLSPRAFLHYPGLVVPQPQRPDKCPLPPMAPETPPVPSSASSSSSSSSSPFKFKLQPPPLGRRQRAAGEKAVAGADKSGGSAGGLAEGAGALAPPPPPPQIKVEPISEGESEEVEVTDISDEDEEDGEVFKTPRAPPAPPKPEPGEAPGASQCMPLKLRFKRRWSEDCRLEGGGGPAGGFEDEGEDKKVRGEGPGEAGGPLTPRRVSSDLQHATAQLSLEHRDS
# Outline: as §1
# ETV3L = target: T7, ETV3L (Homo sapiens, UniProt Q6ZN32 1-361); settings: protein: recombinant; tags: N-terminal GST; dsDNA, one strand shown
# T7 sequence: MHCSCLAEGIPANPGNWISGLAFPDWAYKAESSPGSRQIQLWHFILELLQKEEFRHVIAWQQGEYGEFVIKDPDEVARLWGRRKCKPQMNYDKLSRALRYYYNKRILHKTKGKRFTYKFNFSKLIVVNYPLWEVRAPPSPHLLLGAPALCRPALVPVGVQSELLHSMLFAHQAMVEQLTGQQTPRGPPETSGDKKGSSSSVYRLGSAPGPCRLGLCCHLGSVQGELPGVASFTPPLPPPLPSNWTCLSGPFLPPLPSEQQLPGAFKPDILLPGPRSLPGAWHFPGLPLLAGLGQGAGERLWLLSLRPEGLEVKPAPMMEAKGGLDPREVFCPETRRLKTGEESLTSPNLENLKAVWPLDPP
# Outline: as §1
# ETS2 = target: T8, ETS2 (Homo sapiens, UniProt P15036 1-469); settings: protein: recombinant; tags: N-terminal GST; dsDNA, one strand shown
# T8 sequence: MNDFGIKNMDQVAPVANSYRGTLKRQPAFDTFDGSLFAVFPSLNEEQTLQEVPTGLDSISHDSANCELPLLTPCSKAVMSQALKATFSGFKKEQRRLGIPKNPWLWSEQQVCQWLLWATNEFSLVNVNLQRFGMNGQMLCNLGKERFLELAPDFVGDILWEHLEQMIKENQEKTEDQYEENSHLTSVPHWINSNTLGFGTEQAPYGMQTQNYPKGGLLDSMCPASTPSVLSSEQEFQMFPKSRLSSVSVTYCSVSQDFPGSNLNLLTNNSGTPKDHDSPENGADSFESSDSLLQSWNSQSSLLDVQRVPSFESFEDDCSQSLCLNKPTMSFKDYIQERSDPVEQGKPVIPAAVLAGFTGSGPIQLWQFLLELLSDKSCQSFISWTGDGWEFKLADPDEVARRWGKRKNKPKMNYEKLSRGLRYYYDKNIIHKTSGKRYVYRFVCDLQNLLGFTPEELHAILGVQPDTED
# Outline: as §1
# SPDEF = target: T9, SPDEF (Homo sapiens, UniProt O95238 1-335); settings: protein: recombinant; tags: N-terminal GST; dsDNA, one strand shown
# T9 sequence: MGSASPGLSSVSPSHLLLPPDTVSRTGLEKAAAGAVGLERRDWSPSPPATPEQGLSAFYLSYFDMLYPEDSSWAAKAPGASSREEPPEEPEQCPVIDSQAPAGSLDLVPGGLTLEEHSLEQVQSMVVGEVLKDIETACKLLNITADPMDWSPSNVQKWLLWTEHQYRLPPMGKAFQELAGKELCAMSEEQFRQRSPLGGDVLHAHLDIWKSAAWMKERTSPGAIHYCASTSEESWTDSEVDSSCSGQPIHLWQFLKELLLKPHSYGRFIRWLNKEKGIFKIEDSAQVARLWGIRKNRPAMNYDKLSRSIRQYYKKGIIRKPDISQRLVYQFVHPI
# Outline: as §1
# ETV7 = target: T10, ETV7 (Homo sapiens, UniProt Q9Y603 1-341); settings: protein: recombinant; tags: N-terminal GST; dsDNA, one strand shown
# T10 sequence: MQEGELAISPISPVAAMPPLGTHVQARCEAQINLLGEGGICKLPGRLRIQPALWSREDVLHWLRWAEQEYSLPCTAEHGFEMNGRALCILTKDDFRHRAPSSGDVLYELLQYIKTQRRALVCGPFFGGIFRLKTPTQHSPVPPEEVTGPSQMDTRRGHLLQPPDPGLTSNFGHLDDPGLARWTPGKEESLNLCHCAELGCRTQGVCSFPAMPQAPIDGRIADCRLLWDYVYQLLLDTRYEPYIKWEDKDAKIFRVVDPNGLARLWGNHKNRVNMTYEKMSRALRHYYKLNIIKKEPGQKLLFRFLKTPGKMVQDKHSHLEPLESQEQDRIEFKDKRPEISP
# Outline: as §1
# ELF5 = target: T11, ELF5 (Homo sapiens, UniProt Q9UKW6-2 1-255); settings: protein: recombinant; tags: N-terminal GST; dsDNA, one strand shown
# T11 sequence: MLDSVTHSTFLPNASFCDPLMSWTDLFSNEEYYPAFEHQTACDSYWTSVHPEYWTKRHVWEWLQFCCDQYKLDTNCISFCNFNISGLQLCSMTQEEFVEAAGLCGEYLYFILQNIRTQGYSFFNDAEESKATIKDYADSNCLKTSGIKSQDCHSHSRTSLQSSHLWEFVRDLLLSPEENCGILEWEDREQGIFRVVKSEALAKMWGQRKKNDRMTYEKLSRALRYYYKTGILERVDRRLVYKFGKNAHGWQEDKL
# Outline: as §1
# ETV3 = target: T12, ETV3 (Homo sapiens, UniProt P41162-2 1-143); settings: protein: recombinant; tags: N-terminal GST; dsDNA, one strand shown
# T12 sequence: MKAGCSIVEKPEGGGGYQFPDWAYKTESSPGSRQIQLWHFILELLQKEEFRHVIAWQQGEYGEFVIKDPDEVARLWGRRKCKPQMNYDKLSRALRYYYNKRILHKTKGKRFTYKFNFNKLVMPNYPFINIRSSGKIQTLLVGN
# Outline: as §1
# ETV6 = ETV6 (Homo sapiens, UniProt P41212 1-452); settings: protein: recombinant; tags: N-terminal GST; dsDNA, one strand shown
# ETV6, sequence (P41212 whole entry): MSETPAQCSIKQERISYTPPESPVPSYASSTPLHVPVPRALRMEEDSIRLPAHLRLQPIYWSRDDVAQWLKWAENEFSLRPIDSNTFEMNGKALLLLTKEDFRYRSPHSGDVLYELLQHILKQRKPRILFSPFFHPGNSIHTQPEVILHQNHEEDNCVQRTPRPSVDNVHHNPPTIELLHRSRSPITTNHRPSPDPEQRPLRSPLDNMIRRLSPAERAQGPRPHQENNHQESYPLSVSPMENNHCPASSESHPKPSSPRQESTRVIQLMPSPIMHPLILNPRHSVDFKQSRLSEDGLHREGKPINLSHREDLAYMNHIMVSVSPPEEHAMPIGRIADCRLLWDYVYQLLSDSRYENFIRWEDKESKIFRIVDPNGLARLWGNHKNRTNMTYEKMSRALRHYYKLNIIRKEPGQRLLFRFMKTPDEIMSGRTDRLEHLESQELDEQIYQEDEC
# Outline: as §1
sequence,measurement,setting,value
ACAATC,binding signal,FEV,"1.11 fold enrichment (6-mer frequency, TF over GST control)"
same,binding signal,ETV5,"1.1 fold enrichment (6-mer frequency, TF over GST control)"
same,binding signal,HSF1,"1.43 fold enrichment (6-mer frequency, TF over GST control)"
same,binding signal,SPIC,"1.17 fold enrichment (6-mer frequency, TF over GST control)"
same,binding signal,ELF4,"1.11 fold enrichment (6-mer frequency, TF over GST control)"
same,binding signal,ELK4,"1.15 fold enrichment (6-mer frequency, TF over GST control)"
same,binding signal,ETV2,"1.18 fold enrichment (6-mer frequency, TF over GST control)"
same,binding signal,ELF3,"1.29 fold enrichment (6-mer frequency, TF over GST control)"
same,binding signal,CRX,"1.36 fold enrichment (6-mer frequency, TF over GST control)"
same,binding signal,ETV1,"1.16 fold enrichment (6-mer frequency, TF over GST control)"
same,binding signal,ERF,"1.2 fold enrichment (6-mer frequency, TF over GST control)"
same,binding signal,ETV3L,"1.14 fold enrichment (6-mer frequency, TF over GST control)"
same,binding signal,ETS2,"1.17 fold enrichment (6-mer frequency, TF over GST control)"
same,binding signal,SPDEF,"1.16 fold enrichment (6-mer frequency, TF over GST control)"
same,binding signal,ETV7,"1.16 fold enrichment (6-mer frequency, TF over GST control)"
same,binding signal,ELF5,"1.19 fold enrichment (6-mer frequency, TF over GST control)"
same,binding signal,ETV3,"1.14 fold enrichment (6-mer frequency, TF over GST control)"
same,binding signal,ETV6,"1.12 fold enrichment (6-mer frequency, TF over GST control)"
